# Test results as given in PubChem BioAssay (Tox21).
# “And” between values parts separate entries of the source, which are not always exact repeats. Identical values can stand only once. Inconclusive results are not listed. Where a call stands in place of a potency, no number is given. A number with no mark means an inactive call. The source made the active and inactive calls. The call rests on the fitted dose curve; in most records, active means well fitted curve in the direction sought with a large enough effect in the repeat runs; inconclusive means weak or mixed curves; inactive means no such curve, though single readings can be large; an effect the other way counts as inactive or inconclusive.
# Legend:
# [1] = qHTS RealTime-Glo MT Cell Viability Assay in HepG2 cells - 40 hour (AID 1224870); further: nearly all actives have a fitted effect of over 50% in size
# Procedure, shortened: (§1)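 HepG2 cells mixed with RealTime-Glo MT reagents (NanoLuc plus cell-permeant prosubstrate) were seeded at 600 cells/well, incubated 5 h at 37 C/5% CO2, then pinned with compounds in DMSO; nonlytic luminescence tracked viability during 40 h treatment.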
# [2] = A CellTox Green Cytotoxicity Assay to monitor cytotoxicity in HEK293 cells - 40 hour (AID 1224871); further: nearly all actives have a fitted effect of over 45% in size; further: potency means the concentration at half of the fitted maximal effect
# Procedure, shortened: (§2)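 Cytotoxicity was tracked continuously in HEK293 cells by a DNA-binding dye excluded from viable cells. Compounds were transferred in DMSO 5 h after seeding; fluorescence was recorded at intervals up to 40 h.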
# [3] = qHTS RealTime-Glo MT Cell Viability Assay in HEK293 cells - 16 hour (AID 1224872); further: nearly all actives have a fitted effect of over 50% in size; further: potency means the concentration at half of the fitted maximal effect
# Procedure, shortened: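 Nonlytic real-time viability readout: viable cells convert prosubstrate to NanoLuc substrate, giving luminescence proportional to live cell number. HEK293, 600 cells/well, compound added after 5 h, continuous culture at 37 C.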
# [4] = qHTS RealTime-Glo MT Cell Viability Assay in HepG2 cells - 8 hour (AID 1224873); further: nearly all actives have a fitted effect of over 55% in size
# Procedure, shortened: as §1
# [5] = qHTS RealTime-Glo MT Cell Viability Assay in HEK293 cells - 40 hour (AID 1224874); conditions: RealTime-Glo luminescence; max response: active compounds read low; further: nearly all actives have a fitted effect of over 50% in size; further: potency means the concentration at half of the fitted maximal effect
# Procedure, shortened: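 Nonlytic bioluminescent viability monitoring. HEK293 at 600 cells/well with reagent; 5 h settle; compound transfer by pintool; plates held at 37 C and read at set time points.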
# [6] = A CellTox Green Cytotoxicity Assay to monitor cytotoxicity in HEK293 cells - 24 hour (AID 1224875); further: nearly all actives have a fitted effect of over 45% in size; further: potency means the concentration at half of the fitted maximal effect
# Procedure, shortened: as §2
# [7] = A CellTox Green Cytotoxicity Assay to monitor cytotoxicity in HepG2 cells - 16 hour (AID 1224876); further: nearly all actives have a fitted effect of over 45% in size; further: potency means the concentration at half of the fitted maximal effect
# Procedure, shortened: (§3)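 Real-time, homogeneous cytotoxicity readout: dead-cell DNA staining by CellTox Green in HepG2 monolayers, fluorescence measured at timed intervals up to 40 h of continuous compound exposure.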
# [8] = qHTS RealTime-Glo MT Cell Viability Assay in HepG2 cells - 32 hour (AID 1224877); further: nearly all actives have a fitted effect of over 55% in size
# Procedure, shortened: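 Luminescence read-out: viable HepG2 cells reduce a prosubstrate to a NanoLuc substrate, giving a signal proportional to live cell number. Reads taken at 0, 8, 16, 24, 32 and 40 h of compound exposure at 37 C.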
# [9] = A CellTox Green Cytotoxicity Assay to monitor cytotoxicity in HepG2 cells - 24 hour (AID 1224878); further: nearly all actives have a fitted effect of over 45% in size; further: potency means the concentration at half of the fitted maximal effect
# Procedure, shortened: as §3
# [10] = A CellTox Green Cytotoxicity Assay to monitor cytotoxicity in HepG2 cells - 40 hour (AID 1224879); further: nearly all actives have a fitted effect of over 40% in size; further: potency means the concentration at half of the fitted maximal effect
# Procedure, shortened: as §3
Structure (SMILES),Potency [1],Potency [2],Potency [3],Potency [4],max response [5],Potency [6],Potency [7],Potency [8],Potency [9],Potency [10],Potency [5]
Cc1cccc(C)c1NC(=O)C(C)N (stereo not given),inactive,19 µM (active),inactive,inactive,4.07%,21.3 µM (active),21.3 µM (active),inactive,21.3 µM (active),23.9 µM (active),–
CC(C)NCCCC1(C(N)=O)c2ccccc2-c2ccccc21,inactive,inactive,inactive,inactive,-19.1%,inactive,inactive,inactive,inactive,inactive,–
CS(=O)(=O)O,inactive,inactive,inactive,inactive,2.93%,inactive,inactive,inactive,inactive,inactive,–
CCCCCCCCCCCCCCCCC,inactive,inactive,inactive,inactive,5.06%,inactive,inactive,inactive,inactive,inactive,–
Cc1[nH]c(=O)c(C#N)cc1-c1ccc2nccn2c1,inactive,inactive,inactive,inactive,5.99%,inactive,inactive,inactive,inactive,inactive,–
CC(C)(C)c1nnc(NS(=O)(=O)c2ccccc2)s1,inactive,inactive,inactive,inactive,2.61%,inactive,inactive,inactive,inactive,inactive,–
Cc1c(O)cccc1O,inactive,inactive,inactive,inactive,1.57%,inactive,inactive,inactive,inactive,inactive,–
CCN1CCC[C@H]1CNC(=O)c1c(O)c(Cl)cc(Cl)c1OC,inactive,inactive,inactive,inactive,-0.593%,inactive,inactive,inactive,inactive,inactive,–
O=C[C@H](O)[C@@H](O)[C@H](O)[C@H](O)CO,inactive,inactive,inactive,inactive,17.2%,inactive,inactive,inactive,inactive,inactive,–
O=C(O)CCCc1ccccc1,inactive,inactive,inactive,inactive,0.564%,inactive,–,inactive,–,inactive,–
CC1(C)C(O)C(C)(C)C1O (stereo not given),inactive,inactive,inactive,inactive,0.527%,inactive,inactive,inactive,inactive,inactive,–
CC(=O)OC/C=C(\C)CC/C=C(\C)CCC=C(C)C,inactive,inactive,inactive,inactive,12.3% and 2.35%,inactive,inactive,inactive,inactive,inactive,–
CN(C)CCCNCCCN(C)C,inactive,inactive,inactive,inactive,5.75%,inactive,inactive,inactive,inactive,inactive,–
C[C@@H]1CCN(C(=O)[C@H](CCCN=C(N)N)NS(=O)(=O)c2cccc3c2NC[C@H](C)C3)[C@@H](C(=O)O)C1,inactive,inactive,inactive,inactive,4.96%,inactive,inactive,inactive,inactive,inactive,–
O=S(O)CO,inactive,inactive,inactive,inactive,10.1%,inactive,inactive,inactive,inactive,inactive,–
CC(=O)CC(C)(C)C1CCCCC1,inactive,inactive,inactive,inactive,9.93%,inactive,inactive,inactive,inactive,inactive,–
NCCc1cnc[nH]1,inactive,inactive,inactive,inactive,-0.307%,inactive,inactive,inactive,inactive,inactive,–
CN1CC(=O)NC1=N,inactive,inactive,inactive,inactive,9.12%,inactive,inactive,inactive,inactive,inactive,–
c1cnc(N2CCN(Cc3ccc4c(c3)OCO4)CC2)nc1,inactive,inactive,inactive,inactive,-13%,inactive,inactive,inactive,inactive,inactive,–
NS(=O)(=O)c1ccc(C(=O)O)cc1,inactive,inactive,inactive,inactive,-0.921%,inactive,inactive,inactive,inactive,inactive,–
O=C(CCCN1CCC(O)(c2cccc(C(F)(F)F)c2)CC1)c1ccc(F)cc1,inactive,inactive,19 µM (active),inactive,–,–,inactive,inactive,–,–,21.3 µM (active)
N[C@H]1CN(c2c(F)cc3c(=O)c(C(=O)O)cn(C4C[C@H]4F)c3c2Cl)CC12CC2 (stereo not given in full),inactive,inactive,inactive,inactive,11.4%,inactive,inactive,inactive,inactive,inactive,–
Cc1cc(O)cc2c1O[C@](C)(CCC[C@H](C)CCC[C@H](C)CCCC(C)C)CC2,inactive,inactive,inactive,inactive,5.25%,inactive,inactive,inactive,inactive,inactive,–
